Measurements: PubChem BioAssay (NCI)
Compounds without any hit were thinned out: in the full panel of roughly 79,000, 15% have a hit. Activity calls are given as the source filed them. Cut-off read from the data, not from the text of the source: active = growth inhibition above about 70%; inactive = the rest.

Key:
[1] = NCI Yeast Anticancer Drug Screen. Data for the mec2-1 strain (AID 157); settings: S. cerevisiae mec2-1 strain, hits give high values
Method in brief: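 Mutant yeast (mec2-1) grown with compound; growth inhibition relative to vehicle control reported.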

[2] = NCI Yeast Anticancer Drug Screen. Data for the rad14 strain (AID 159);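 note: 0% = growth of vehicle-treated control cultures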; settings: S. cerevisiae rad14 strain growth inhibition, hits give high values
Method in brief: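 Compound-treated yeast with a defined DNA-repair lesion; growth inhibition normalised to vehicle-treated cultures.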

[3] = NCI Yeast Anticancer Drug Screen. Data for the sgs1 mgt1 strain (AID 161);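 note: 0% = growth of cultures given vehicle only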; settings: S. cerevisiae sgs1 mgt1 strain, hits give high values
Method in brief: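 This yeast growth screen uses a strain with defined DNA-repair lesions; compound-treated growth is compared with vehicle-treated growth.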

[4] = NCI Yeast Anticancer Drug Screen. Data for the CLN2oe strain (AID 163);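 note: 0% = growth of vehicle-only control cultures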; settings: S. cerevisiae CLN2oe strain, hits give high values
Method in brief: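 Compounds are applied to yeast harbouring a defined cell-cycle control change; reduced growth compared with vehicle-treated controls gives the value.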

[5] = NCI Yeast Anticancer Drug Screen. Data for the cln2 rad14 strain (AID 165);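 note: 0% = growth equal to vehicle treated cultures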; settings: S. cerevisiae cln2 rad14 strain, hits give high values
Method in brief: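 Readout is yeast growth inhibition versus vehicle-treated controls, using a strain with cln2 and rad14 alterations exposed to compound.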

[6] = NCI Yeast Anticancer Drug Screen. Data for the bub3 strain (AID 167); settings: S. cerevisiae bub3 mutant strain, hits give high values
Method in brief: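 Growth of a checkpoint-deficient yeast mutant is measured after compound exposure. Values represent inhibition relative to vehicle.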

[7] = NCI Yeast Anticancer Drug Screen. Data for the wt2 strain (AID 169);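 note: 0% = growth of vehicle-treated yeast cultures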; settings: S. cerevisiae wt2 strain growth inhibition, hits give high values
Method in brief: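 Against vehicle-treated controls, the growth of yeast exposed to each compound was compared, and the inhibition was recorded.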

[8] = NCI Yeast Anticancer Drug Screen. Data for the sgs1 strain (AID 173);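 note: 0% = growth of vehicle-only control cultures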; settings: S. cerevisiae sgs1 mutant, hits give high values
Method in brief: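 Each compound was added to cultures of the altered yeast strain. Growth was recorded, and inhibition was derived by comparison with vehicle controls.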

[9] = NCI Yeast Anticancer Drug Screen. Data for the mlh1 rad18 strain (AID 175); settings: S. cerevisiae mlh1 rad18 strain growth inhibition, hits give high values
Method in brief: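 Genetically defined yeast (DNA repair-deficient) exposed to compounds; growth inhibition determined relative to vehicle.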

[10] = NCI Yeast Anticancer Drug Screen. Data for the rad18 strain (AID 177); settings: S. cerevisiae rad18 mutant growth inhibition, hits give high values
Method in brief: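 Vehicle-treated cultures served as the baseline for scoring compound-induced growth inhibition in DNA-repair-mutant yeast.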

[11] = NCI Yeast Anticancer Drug Screen. Data for the rad52 strain (AID 147);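 note: 0% = growth of vehicle-treated control cultures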; settings: S. cerevisiae rad52 mutant growth inhibition, hits give high values
Method in brief: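 The repair-mutant yeast strain was incubated with compounds, then growth was read and inhibition derived relative to vehicle.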

[12] = NCI Yeast Anticancer Drug Screen. Data for the wt1 strain (AID 149);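 note: 0% = growth of vehicle-treated wt1 cultures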; settings: S. cerevisiae wt1 strain (SPY 50644) growth inhibition, hits give high values
Method in brief: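 Readout: yeast growth inhibition, normalised to vehicle controls, in the wt1 strain exposed to test compounds.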

[13] = NCI Yeast Anticancer Drug Screen. Data for the rad50EPP+ strain (AID 151);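 note: 0% = growth of vehicle-treated control cultures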; settings: S. cerevisiae rad50 mutant strain, hits give high values
Method in brief: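 Vehicle-normalised growth inhibition; rad50EPP+ yeast strain, altered in DNA damage repair, compound-treated.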

[14] = NCI Yeast Anticancer Drug Screen. Data for the mgt1 strain (AID 153); settings: S. cerevisiae mgt1 mutant growth inhibition, hits give high values
Method in brief: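 Vehicle-normalized growth inhibition is determined in mgt1 yeast, a strain selected for a defined alteration in DNA repair or cell cycle control.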

[15] = NCI Yeast Anticancer Drug Screen. Data for the rad50 strain (AID 155);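 note: 0% = growth of vehicle-only cultures of the same strain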; settings: S. cerevisiae rad50 strain growth inhibition, hits give high values
Method in brief: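 Compounds were tested on a yeast strain with an engineered DNA damage repair alteration; the reported value is growth inhibition normalised to vehicle treatment.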

[16] = NCI Yeast Anticancer Drug Screen. Data for the mlh1 strain (AID 171);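 note: 0% = growth of vehicle-treated control cultures of the same strain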; settings: S. cerevisiae mlh1 strain growth inhibition, hits give high values
Method in brief: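 Measured: yeast growth. Reference: vehicle-treated controls. Organism: strain with a defined alteration affecting DNA damage repair or cell cycle control, treated with compound.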

[17] = at 5.0 µM (retest, dose inferred, filed as 0.5)
[18] = at 50.0 µM (retest, dose inferred, filed as 5.0)

Measured: growth inhibition

O=C(NC(Nc1ccc(F)c(Cl)c1)(C(F)(F)F)C(F)(F)F)C(C(F)(F)F)C(F)(F)F
active: [1]; at 11.0 µM 74% | [1]; at 33.0 µM 97% | [1]; [18] 92% | [1]; at 100.0 µM 98% | [2]; at 33.0 µM 85% | [2]; at 100.0 µM 94% | [3]; [18] 72% | [4]; at 11.0 µM 92% | [4]; at 33.0 µM 97% | [4]; at 100.0 µM 97% | [5]; [18] 98% | [5]; at 50.0 µM 88% | [6]; at 11.0 µM 80% | [6]; at 33.0 µM 95% | [6]; [18] 95% | [6]; at 50.0 µM 75% | [6]; at 100.0 µM 97% | [7]; at 11.0 µM 86% | [7]; at 33.0 µM 99% | [7]; at 100.0 µM 99% | [8]; at 33.0 µM 93% | [8]; at 100.0 µM 96% | [9]; [18] 90% | [9]; at 50.0 µM 93.4% | [10]; at 33.0 µM 83% | [10]; at 100.0 µM 92%
inactive: [1]; [17] 3% | [1]; at 50.0 µM 27.6% | [2]; at 1.2 µM 9% | [2]; at 3.7 µM 19% | [2]; at 11.0 µM 26% | [3]; [17] 17% | [3]; at 50.0 µM 36% | [4]; at 1.2 µM 9% | [4]; at 3.7 µM 32% | [5]; [17] 43% | [6]; at 1.2 µM 5% | [6]; at 3.7 µM 15% | [6]; [17] 20% | [7]; at 1.2 µM 1% | [7]; at 3.7 µM 34% | [8]; at 1.2 µM 8% | [8]; at 3.7 µM 14% | [8]; at 11.0 µM 42% | [9]; [17] 21% | [10]; at 1.2 µM 22% | [10]; at 3.7 µM 14% | [10]; at 11.0 µM 40%

COc1ccc(/C=C/C(=O)C(C)(C)Br)cc1
active: [11]; at 3.7 µM 89% | [11]; at 11.0 µM 95% | [11]; at 33.0 µM 97% | [11]; at 100.0 µM 98% | [13]; at 1.2 µM 79% | [13]; at 3.7 µM 93% | [13]; at 11.0 µM 96% | [13]; at 33.0 µM 97% | [13]; at 100.0 µM 98% | [14]; at 100.0 µM 71% | [15]; at 3.7 µM 74% | [15]; [17] 75% | [15]; at 11.0 µM 88% | [15]; at 33.0 µM 93% | [15]; [18] 96% | [15]; at 50.0 µM 94.5% | [15]; at 100.0 µM 96% | [1]; at 3.7 µM 71% | [1]; at 11.0 µM 96% | [1]; at 33.0 µM 97% | [1]; [18] 98% | [1]; at 50.0 µM 96.6% | [1]; at 100.0 µM 97% | [2]; at 11.0 µM 93% | [2]; at 33.0 µM 96% | [2]; at 100.0 µM 99% | [3]; [17] 86% | [3]; [18] 97% | [3]; at 50.0 µM 93.7% | [4]; at 100.0 µM 89% | [5]; [18] 92% | [5]; at 50.0 µM 91.5% | [6]; [18] 99% | [6]; at 50.0 µM 73.3% | [6]; at 100.0 µM 82% | [7]; at 100.0 µM 89% | [16]; at 100.0 µM 94% | [8]; at 3.7 µM 87% | [8]; at 11.0 µM 91% | [8]; at 33.0 µM 92% | [8]; at 100.0 µM 95% | [10]; at 1.2 µM 96% | [10]; at 3.7 µM 97% | [10]; at 11.0 µM 97% | [10]; at 33.0 µM 97% | [10]; at 100.0 µM 98%
inactive: [11]; at 1.2 µM 45% | [12]; at 1.2 µM 4% | [12]; at 3.7 µM 12% | [12]; at 11.0 µM 15% | [12]; at 33.0 µM 19% | [12]; at 100.0 µM 33% | [14]; at 1.2 µM 0% | [14]; at 3.7 µM 9% | [14]; at 11.0 µM 18% | [14]; at 33.0 µM 27% | [15]; at 1.2 µM 41% | [1]; at 1.2 µM 24% | [1]; [17] 11% | [2]; at 1.2 µM 28% | [2]; at 3.7 µM 69% | [4]; at 1.2 µM 0% | [4]; at 3.7 µM 3% | [4]; at 11.0 µM 20% | [4]; at 33.0 µM 36% | [5]; [17] 52% | [6]; at 1.2 µM -9% | [6]; at 3.7 µM -7% | [6]; [17] 26% | [6]; at 11.0 µM 4% | [6]; at 33.0 µM 25% | [7]; at 1.2 µM 2% | [7]; at 3.7 µM 10% | [7]; at 11.0 µM 26% | [7]; at 33.0 µM 37% | [16]; at 1.2 µM 5% | [16]; at 3.7 µM 19% | [16]; at 11.0 µM 33% | [16]; at 33.0 µM 54% | [8]; at 1.2 µM 69%

CC(/C=C/c1ccc(Cl)cc1)=N\NC(=S)NCC(C)C
inactive: [11]; at 1.2 µM -1% | [11]; at 3.7 µM -4% | [11]; at 11.0 µM 4% | [11]; at 33.0 µM 5% | [11]; at 100.0 µM 33% | [12]; at 1.2 µM -2% | [12]; at 3.7 µM -5% | [12]; at 11.0 µM 1% | [12]; at 33.0 µM -1% | [12]; at 100.0 µM 21% | [13]; at 1.2 µM -3% | [13]; at 3.7 µM -5% | [13]; at 11.0 µM 10% | [13]; at 33.0 µM 12% | [13]; at 100.0 µM 28% | [14]; at 1.2 µM -6% | [14]; at 3.7 µM -2% | [14]; at 11.0 µM -4% | [14]; at 33.0 µM 8% | [14]; at 100.0 µM 35% | [15]; at 1.2 µM -1% | [15]; at 3.7 µM 1% | [15]; [17] 1% | [15]; at 11.0 µM 4% | [15]; at 33.0 µM 11% | [15]; [18] 42% | [15]; at 50.0 µM 39.8% | [15]; at 100.0 µM 34% | [1]; at 1.2 µM -2% | [1]; at 3.7 µM -3% | [1]; [17] -9% | [1]; at 11.0 µM -4% | [1]; at 33.0 µM -1% | [1]; [18] 7% | [1]; at 50.0 µM 66.7% | [1]; at 100.0 µM 30% | [2]; at 1.2 µM 1% | [2]; at 3.7 µM -1% | [2]; at 11.0 µM -2% | [2]; at 33.0 µM 5% | [2]; at 100.0 µM 24% | [3]; [17] 46% | [4]; at 1.2 µM 0% | [4]; at 3.7 µM -8% | [4]; at 11.0 µM -8% | [4]; at 33.0 µM 5% | [4]; at 100.0 µM 28% | [5]; [17] 3% | [5]; [18] 37% | [5]; at 50.0 µM 17.6% | [6]; at 1.2 µM -1% | [6]; at 3.7 µM -1% | [6]; [17] 27% | [6]; at 11.0 µM -6% | [6]; at 33.0 µM 5% | [6]; [18] 68% | [6]; at 100.0 µM 37% | [7]; at 1.2 µM -7% | [7]; at 3.7 µM -5% | [7]; at 11.0 µM -12% | [7]; at 33.0 µM -2% | [7]; at 100.0 µM 24% | [16]; at 1.2 µM -3% | [16]; at 3.7 µM -5% | [16]; at 11.0 µM -3% | [16]; at 33.0 µM 7% | [16]; at 100.0 µM 36% | [9]; [17] 32% | [9]; [18] 64% | [10]; at 1.2 µM -7% | [10]; at 3.7 µM -4% | [10]; at 11.0 µM -1% | [10]; at 33.0 µM 3% | [10]; at 100.0 µM 32%
active: [3]; [18] 72% | [3]; at 50.0 µM 77.8% | [6]; at 50.0 µM 85.4% | [9]; at 50.0 µM 77.3%
